Test in all cases: DAPPL (digital affinity profiling via proximity ligation, sequencing); 10 mM Tris-HCl pH 7.5, 50 mM NaCl, 1 mM DTT, 4% glycerol, room temperature, 30 min; GST-TFs on glutathione beads, 16-mer random dsDNA library, 0.1% formaldehyde crosslink after washing; high values mean tight binding
Common to all, as to conditions: protein: recombinant; tags: N-terminal GST; dsDNA, one strand shown

For one assay, the target named is T1, FLI1 (Homo sapiens, UniProt Q01543 1-452).
T1 sequence: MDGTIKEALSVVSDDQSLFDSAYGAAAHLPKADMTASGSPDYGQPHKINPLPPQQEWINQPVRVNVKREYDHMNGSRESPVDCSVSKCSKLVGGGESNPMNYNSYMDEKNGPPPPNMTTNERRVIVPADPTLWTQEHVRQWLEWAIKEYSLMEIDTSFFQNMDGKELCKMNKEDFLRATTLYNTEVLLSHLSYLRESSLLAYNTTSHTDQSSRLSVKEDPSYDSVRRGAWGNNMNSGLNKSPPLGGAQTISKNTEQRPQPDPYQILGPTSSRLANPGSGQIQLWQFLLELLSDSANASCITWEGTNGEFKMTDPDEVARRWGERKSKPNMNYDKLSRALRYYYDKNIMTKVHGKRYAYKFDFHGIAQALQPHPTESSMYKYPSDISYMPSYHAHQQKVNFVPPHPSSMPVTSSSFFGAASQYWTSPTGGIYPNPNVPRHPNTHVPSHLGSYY
In a few lines:
(§1)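 Pools were built from human transcription factors expressed in yeast as GST fusions, captured on glutathione beads and DNA-barcoded, along with a tag-only sample. Incubation with 200 nmole of a 16-mer random double-stranded DNA library lasted 30 min at room temperature in Tris/NaCl/DTT/glycerol buffer, and was followed by washing, 0.1% formaldehyde crosslinking, proximity ligation, PCR amplification and Illumina NextSeq500 sequencing. Binding signal is the quotient of each hexamer's read frequency for a factor and its frequency for the tag-only sample.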

Another assay concerns the target T2, ELK1 (Homo sapiens, UniProt P19419 1-428).
T2 sequence: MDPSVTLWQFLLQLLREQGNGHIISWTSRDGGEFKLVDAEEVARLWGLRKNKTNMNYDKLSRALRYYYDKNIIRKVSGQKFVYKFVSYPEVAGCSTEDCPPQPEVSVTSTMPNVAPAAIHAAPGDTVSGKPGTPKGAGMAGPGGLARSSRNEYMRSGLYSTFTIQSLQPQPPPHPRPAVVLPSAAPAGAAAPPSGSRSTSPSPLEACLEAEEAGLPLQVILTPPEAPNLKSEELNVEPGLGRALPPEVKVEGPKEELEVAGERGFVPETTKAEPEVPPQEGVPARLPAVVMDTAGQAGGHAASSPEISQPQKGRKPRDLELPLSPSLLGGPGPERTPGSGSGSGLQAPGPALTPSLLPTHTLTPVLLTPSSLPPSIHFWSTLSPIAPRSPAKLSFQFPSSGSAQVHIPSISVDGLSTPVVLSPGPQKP
In a few lines: as §1

The target of a further assay is T3, ERG (Homo sapiens, UniProt P11308 1-479).
T3 sequence: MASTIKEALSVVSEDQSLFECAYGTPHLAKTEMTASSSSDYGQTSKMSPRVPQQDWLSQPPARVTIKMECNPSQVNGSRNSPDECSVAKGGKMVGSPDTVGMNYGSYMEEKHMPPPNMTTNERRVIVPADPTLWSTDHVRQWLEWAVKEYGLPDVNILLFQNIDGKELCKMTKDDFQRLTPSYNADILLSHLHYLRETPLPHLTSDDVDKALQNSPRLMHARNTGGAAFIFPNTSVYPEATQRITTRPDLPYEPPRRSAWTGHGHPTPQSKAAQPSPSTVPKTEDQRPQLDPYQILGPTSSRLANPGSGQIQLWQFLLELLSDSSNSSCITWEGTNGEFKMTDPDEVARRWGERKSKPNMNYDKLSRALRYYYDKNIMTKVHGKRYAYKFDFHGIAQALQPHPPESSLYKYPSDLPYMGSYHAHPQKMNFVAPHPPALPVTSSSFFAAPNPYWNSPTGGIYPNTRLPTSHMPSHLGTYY
In a few lines: as §1

A further assay concerns the target ELF1 (Homo sapiens, UniProt P32519 1-619). In a few lines: as §1
The next assay deals with T4, EHF (Homo sapiens, UniProt Q9NZC4 1-300).
T4 sequence: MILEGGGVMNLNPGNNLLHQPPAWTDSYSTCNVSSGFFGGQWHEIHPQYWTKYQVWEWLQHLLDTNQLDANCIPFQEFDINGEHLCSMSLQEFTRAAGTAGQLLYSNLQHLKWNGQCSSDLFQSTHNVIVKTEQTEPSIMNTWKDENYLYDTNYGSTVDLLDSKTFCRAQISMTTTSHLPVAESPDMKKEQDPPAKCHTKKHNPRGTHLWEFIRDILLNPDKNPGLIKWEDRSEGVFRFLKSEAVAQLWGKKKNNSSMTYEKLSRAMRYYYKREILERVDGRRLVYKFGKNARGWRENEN
In a few lines: as §1

The target in the next assay is SPIB (Homo sapiens, UniProt Q01892 1-262). In a few lines: as §1
Sequence of SPIB (Q01892 whole entry): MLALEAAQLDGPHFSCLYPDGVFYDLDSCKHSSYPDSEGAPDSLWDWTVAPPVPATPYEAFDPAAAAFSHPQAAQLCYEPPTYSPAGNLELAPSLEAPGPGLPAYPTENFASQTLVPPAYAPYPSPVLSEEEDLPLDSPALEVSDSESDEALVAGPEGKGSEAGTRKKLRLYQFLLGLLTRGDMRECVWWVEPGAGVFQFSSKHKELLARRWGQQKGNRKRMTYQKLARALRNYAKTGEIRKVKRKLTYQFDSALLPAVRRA
The next assay concerns the target T5, ELK3 (Homo sapiens, UniProt P41970 1-407).
T5 sequence: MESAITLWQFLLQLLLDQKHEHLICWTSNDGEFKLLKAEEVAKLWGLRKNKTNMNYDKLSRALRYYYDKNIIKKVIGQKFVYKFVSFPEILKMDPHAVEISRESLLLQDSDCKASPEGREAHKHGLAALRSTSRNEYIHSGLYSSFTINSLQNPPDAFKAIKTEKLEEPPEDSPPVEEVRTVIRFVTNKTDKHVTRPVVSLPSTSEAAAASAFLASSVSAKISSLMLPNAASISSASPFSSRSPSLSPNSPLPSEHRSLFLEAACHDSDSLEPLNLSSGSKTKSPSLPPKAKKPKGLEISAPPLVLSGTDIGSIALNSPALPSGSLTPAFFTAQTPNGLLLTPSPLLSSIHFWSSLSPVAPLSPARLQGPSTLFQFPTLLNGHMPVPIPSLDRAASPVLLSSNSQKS
Put shortly:
as §1

The target of another assay is T6, FEV (Homo sapiens, UniProt Q99581 1-238).
T6 sequence: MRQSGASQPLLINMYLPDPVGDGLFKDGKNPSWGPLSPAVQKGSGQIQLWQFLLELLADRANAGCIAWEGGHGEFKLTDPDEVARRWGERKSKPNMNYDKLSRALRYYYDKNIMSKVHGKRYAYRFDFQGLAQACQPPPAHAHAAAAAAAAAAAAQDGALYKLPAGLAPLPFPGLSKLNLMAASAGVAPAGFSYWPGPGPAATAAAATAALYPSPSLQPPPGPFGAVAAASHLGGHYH
In a few lines:
as §1

A further assay deals with ETV5 (Homo sapiens, UniProt P41161 1-510). Put shortly:
as §1

The target of the next assay is T7, SPIC (Homo sapiens, UniProt Q8N5J4 1-248).
T7 sequence: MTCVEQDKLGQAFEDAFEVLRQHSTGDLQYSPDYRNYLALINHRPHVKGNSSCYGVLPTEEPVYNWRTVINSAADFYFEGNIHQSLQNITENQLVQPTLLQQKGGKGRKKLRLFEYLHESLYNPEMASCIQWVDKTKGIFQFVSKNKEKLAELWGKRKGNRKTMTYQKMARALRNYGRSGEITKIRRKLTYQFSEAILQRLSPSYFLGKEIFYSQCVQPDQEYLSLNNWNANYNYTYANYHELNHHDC
Put shortly: as §1

The target of a further assay is ELF4 (Homo sapiens, UniProt Q99607 1-663). Put shortly:
as §1

For another assay, the target named is ETV1 (Homo sapiens, UniProt P50549 1-477). Put shortly: as §1
Sequence of ETV1 (P50549 whole entry): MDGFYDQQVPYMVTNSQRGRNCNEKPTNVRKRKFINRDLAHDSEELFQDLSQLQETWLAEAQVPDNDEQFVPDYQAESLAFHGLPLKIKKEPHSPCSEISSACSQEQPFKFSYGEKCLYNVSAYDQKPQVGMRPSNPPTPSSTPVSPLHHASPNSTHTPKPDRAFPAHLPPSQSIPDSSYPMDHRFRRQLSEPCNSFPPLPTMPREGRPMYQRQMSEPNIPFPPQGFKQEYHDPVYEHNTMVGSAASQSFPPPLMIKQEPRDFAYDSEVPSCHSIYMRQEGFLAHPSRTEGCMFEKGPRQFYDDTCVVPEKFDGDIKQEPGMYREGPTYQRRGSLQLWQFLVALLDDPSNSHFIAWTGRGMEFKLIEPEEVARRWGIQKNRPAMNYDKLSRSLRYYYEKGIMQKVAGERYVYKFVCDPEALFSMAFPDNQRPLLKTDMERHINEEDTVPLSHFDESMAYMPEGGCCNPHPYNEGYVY
Another assay addresses T8, ETS2 (Homo sapiens, UniProt P15036 1-469).
T8 sequence: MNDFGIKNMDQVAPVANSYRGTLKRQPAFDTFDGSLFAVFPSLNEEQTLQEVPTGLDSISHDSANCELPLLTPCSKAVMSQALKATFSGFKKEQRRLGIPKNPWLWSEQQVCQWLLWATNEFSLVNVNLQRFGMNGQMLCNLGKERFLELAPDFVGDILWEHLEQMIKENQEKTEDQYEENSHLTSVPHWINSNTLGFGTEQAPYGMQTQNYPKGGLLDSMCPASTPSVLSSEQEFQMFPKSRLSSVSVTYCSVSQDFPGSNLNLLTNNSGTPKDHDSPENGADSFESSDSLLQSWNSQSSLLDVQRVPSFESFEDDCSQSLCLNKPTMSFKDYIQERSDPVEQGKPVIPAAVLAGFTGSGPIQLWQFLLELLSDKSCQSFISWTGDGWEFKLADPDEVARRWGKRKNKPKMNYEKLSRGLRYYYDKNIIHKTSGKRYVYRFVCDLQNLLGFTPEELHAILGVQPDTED
Put shortly: as §1

A further assay addresses T9, ELF5 (Homo sapiens, UniProt Q9UKW6-2 1-255).
T9 sequence: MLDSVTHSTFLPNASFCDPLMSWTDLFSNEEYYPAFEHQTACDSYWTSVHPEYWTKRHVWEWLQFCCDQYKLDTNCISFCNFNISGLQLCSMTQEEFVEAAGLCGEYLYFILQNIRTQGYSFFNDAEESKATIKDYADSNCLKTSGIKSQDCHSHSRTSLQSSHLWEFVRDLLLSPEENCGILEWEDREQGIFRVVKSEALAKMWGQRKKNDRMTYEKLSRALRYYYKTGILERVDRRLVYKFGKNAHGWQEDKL
Put shortly:
as §1

The target in another assay is T10, ETV3 (Homo sapiens, UniProt P41162-2 1-143).
T10 sequence: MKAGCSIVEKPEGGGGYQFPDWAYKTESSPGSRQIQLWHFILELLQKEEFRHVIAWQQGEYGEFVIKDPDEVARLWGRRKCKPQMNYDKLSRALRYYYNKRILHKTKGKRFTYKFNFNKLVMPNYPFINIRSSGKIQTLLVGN
In a few lines: as §1

For the next assay, the target named is ETV6 (Homo sapiens, UniProt P41212 1-452). Put shortly: as §1
Sequence of ETV6 (P41212 whole entry): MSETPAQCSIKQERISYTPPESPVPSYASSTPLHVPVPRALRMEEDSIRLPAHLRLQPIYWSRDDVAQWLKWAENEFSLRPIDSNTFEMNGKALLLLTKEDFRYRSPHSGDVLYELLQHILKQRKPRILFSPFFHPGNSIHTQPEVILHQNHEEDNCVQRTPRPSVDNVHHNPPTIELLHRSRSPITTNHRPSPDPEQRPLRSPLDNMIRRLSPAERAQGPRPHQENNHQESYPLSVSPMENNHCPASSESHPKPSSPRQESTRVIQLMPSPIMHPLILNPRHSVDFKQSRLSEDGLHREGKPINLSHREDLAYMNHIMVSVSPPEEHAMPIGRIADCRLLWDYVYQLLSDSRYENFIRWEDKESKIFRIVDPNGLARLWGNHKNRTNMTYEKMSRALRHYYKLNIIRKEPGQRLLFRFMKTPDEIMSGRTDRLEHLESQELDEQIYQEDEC

Sequence of ELF4 (Q99607 whole entry): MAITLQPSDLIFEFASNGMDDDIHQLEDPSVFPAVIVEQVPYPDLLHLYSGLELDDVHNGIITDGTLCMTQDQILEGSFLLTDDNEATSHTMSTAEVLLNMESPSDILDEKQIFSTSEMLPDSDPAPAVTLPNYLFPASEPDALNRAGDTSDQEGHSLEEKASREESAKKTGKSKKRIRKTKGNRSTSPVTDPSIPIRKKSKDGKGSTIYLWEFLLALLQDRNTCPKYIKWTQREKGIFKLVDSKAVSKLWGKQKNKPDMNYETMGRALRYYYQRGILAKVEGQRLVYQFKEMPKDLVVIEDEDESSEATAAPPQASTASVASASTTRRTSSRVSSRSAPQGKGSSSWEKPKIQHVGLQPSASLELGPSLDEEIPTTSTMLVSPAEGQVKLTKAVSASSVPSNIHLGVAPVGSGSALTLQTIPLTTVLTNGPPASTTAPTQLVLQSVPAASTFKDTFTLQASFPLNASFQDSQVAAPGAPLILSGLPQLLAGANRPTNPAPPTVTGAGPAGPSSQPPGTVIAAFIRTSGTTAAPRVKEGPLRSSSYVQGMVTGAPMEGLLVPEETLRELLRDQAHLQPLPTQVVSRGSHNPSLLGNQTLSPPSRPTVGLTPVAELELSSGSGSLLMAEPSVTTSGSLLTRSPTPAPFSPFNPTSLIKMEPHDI
Sequence of ELF1 (P32519 whole entry): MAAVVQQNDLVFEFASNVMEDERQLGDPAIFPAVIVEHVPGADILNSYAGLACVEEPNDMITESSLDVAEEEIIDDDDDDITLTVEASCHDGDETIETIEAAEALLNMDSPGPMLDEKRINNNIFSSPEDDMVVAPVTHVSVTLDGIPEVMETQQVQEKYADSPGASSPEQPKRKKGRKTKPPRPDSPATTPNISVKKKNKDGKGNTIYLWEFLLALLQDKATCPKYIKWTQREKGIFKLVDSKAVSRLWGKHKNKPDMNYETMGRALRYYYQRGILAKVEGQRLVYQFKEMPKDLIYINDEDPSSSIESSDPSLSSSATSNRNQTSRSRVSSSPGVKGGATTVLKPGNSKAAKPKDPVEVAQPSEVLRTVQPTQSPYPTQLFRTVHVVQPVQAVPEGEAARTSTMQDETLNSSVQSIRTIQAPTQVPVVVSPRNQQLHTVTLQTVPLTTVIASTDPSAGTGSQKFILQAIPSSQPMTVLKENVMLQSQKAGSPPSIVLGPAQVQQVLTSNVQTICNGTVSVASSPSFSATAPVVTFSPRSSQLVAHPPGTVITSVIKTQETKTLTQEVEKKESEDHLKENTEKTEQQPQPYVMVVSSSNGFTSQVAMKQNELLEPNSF
Sequence of ETV5 (P41161 whole entry): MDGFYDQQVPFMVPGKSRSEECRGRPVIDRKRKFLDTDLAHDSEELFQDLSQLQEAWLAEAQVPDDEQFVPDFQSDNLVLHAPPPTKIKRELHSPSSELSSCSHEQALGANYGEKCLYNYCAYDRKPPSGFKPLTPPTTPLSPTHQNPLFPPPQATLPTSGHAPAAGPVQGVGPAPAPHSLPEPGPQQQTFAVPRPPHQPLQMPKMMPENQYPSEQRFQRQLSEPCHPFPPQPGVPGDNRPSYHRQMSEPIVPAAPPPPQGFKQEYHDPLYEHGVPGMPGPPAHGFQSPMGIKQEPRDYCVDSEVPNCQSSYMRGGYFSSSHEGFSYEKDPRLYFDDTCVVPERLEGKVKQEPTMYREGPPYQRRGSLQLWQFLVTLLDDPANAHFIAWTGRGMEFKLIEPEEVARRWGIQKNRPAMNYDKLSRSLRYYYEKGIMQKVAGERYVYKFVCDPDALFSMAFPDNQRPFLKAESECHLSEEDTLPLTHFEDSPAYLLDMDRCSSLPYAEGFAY

For the sequence TGCCGG, the binding signal was 1.11 fold enrichment (6-mer frequency, TF over GST control) in the assay with FLI1; 1.09 fold enrichment (6-mer frequency, TF over GST control) with ELK1; 1.13 fold enrichment (6-mer frequency, TF over GST control) with ERG; 1.02 fold enrichment (6-mer frequency, TF over GST control) with ELF1; 1.03 fold enrichment (6-mer frequency, TF over GST control) with EHF; 1.02 fold enrichment (6-mer frequency, TF over GST control) in the assay with SPIB. Also, the binding signal in the assay with ELK3 was 1.02 fold enrichment (6-mer frequency, TF over GST control); with FEV it was 1.26 fold enrichment (6-mer frequency, TF over GST control); with ETV5, 1.04 fold enrichment (6-mer frequency, TF over GST control); with SPIC, 1.09 fold enrichment (6-mer frequency, TF over GST control); with ELF4, 1.04 fold enrichment (6-mer frequency, TF over GST control); with ETV1 it was 1.11 fold enrichment (6-mer frequency, TF over GST control). Besides, the binding signal with ETS2 was 1 fold enrichment (6-mer frequency, TF over GST control); with ELF5 it was 1.09 fold enrichment (6-mer frequency, TF over GST control); with ETV3, 1.21 fold enrichment (6-mer frequency, TF over GST control); in the assay with ETV6 it was 1.13 fold enrichment (6-mer frequency, TF over GST control).
